# Experimental data from PubChem BioAssay (Tox21).
# Results filed as inconclusive are left out. A call without a number means that no potency is given here. Unmarked numbers belong to inactive results. Activity calls are given as the source filed them. Calls come from the whole dose curve; as a rule, active = well fitted cell-killing curve with a large enough effect in the repeat runs; inconclusive = weak or mixed curves, or effect the other way; inactive = flat fitted curve, though single readings scatter.
# Tests used:
# [1] = cAMP Responsive Elements (CRE) small molecule antagonists, cell-based qHTS assay: qHTS cell viability counter screen (AID 2060913); settings: CRE-bla HEK293T viability, CellTiter-Glo luminescence, 5 h; series mostly up to 92.4 µM; note: nearly all actives have a fitted effect of over 40% in size; note: potency is the fitted concentration of half-maximal effect
# Outline: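 HEK293T CRE-bla, 2,000 cells/well, 18 h preincubation; cpd in DMSO + NKH477 0.25 uM final, 3 h 37 C/5% CO2; LiveBLAzer 2 h RT, then CellTiter-Glo 30 min RT, luminescence.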
# [2] = cAMP Responsive Elements (CRE) small molecule agonists, cell-based qHTS assay: qHTS cell viability counter screen (AID 2060914); settings: CRE-bla HEK293T viability, CellTiter-Glo luminescence, 5 h; series mostly up to 92.4 µM;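 note: viability read after 3 h of compound exposure; nearly all actives have a fitted effect of over 50% in size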
# Outline: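 HEK 293T CRE-bla; DMEM + 10% dialyzed FBS, 25 mM HEPES; 18 h pre-incubation; compound 3 h, 37 °C/5% CO2; CellTiter-Glo added after reporter read; luminescence after 30 min RT.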
SMILES,Potency [1],Potency [2],"viability change, negative = cytotoxic [1]","activity change, negative = cytotoxicity [2]"
CCCCN(CCCC)C(=S)SSC(=S)N(CCCC)CCCC,inactive,inactive,–,–
CCN(C)C(=O)Oc1cccc([C@H](C)N(C)C)c1,inactive,inactive,–,–
CC(C)N=C=NC(C)C,inactive,inactive,–,–
CS(=O)(=O)O,inactive,inactive,–,–
CC(C)(C)c1ccc(CCC=O)cc1,inactive,inactive,–,–
OCC(O)[C@@H](O)[C@H](O)[C@H](O)CO[C@H]1O[C@H](CO)[C@@H](O)[C@H](O)[C@H]1O (stereo partly drawn),inactive,inactive,–,–
C#C[C@]1(O)CC[C@H]2[C@@H]3[C@H](C)CC4=C(CCC(=O)C4)[C@H]3CC[C@@]21C,inactive,inactive,–,–
COc1ccc(-n2nc(C(F)F)cc2-c2ccc(S(C)=O)cc2)cc1 (stereo not drawn),inactive,inactive,–,–
OCC1(CO)COCOC1,inactive,inactive,–,–
O=C(O)c1c(O)c(-c2ccccc2)nc2ccccc12,inactive,inactive,–,–
CC1(C)CCC[C@]2(C)[C@H]3CCO[C@]3(C)CC[C@@H]12,inactive,inactive,–,–
CN1C[C@@H]2C[C@H]1CN2c1cc2c(cc1F)c(=O)c(C(=O)O)cn2C1CC1,–,–,-0.602% [at 18.9 µM],19.9% [at 18.9 µM]
Cc1ccc(Cl)c(Nc2ccccc2C(=O)O)c1Cl,inactive,inactive,–,–
CNCCC(Oc1ccccc1OC)c1ccccc1 (stereo not drawn),inactive,inactive,–,–
COc1cc(C)c(Cc2cnc(N)nc2N)cc1OC,inactive,inactive,–,–
CCOc1ccc(NC(=O)OC(C)C)cc1OCC,inactive,inactive,–,–
CSc1ccc(O)cc1C,inactive,inactive,–,–
Nc1ccc(S(=O)(=O)Nc2ccccn2)cc1,inactive,inactive,–,–
S=C(NC1CCCCC1)NC1CCCCC1,inactive,inactive,–,–
NS(=O)(=O)c1ccc(Cl)c(S(N)(=O)=O)c1,inactive,inactive,–,–
CCCCCC/C=C/C(=O)OC,inactive,inactive,–,–
CC(=O)Oc1cc(C(C)C)c(OCCN(C)C)cc1C,inactive,inactive,–,–
CCCCCCCCCCOc1cc2c(=O)c(C(=O)OCC)c[nH]c2cc1OCC,–,–,-0.799% [at 8.39 µM],-0.252% [at 8.39 µM]

SMILES,Potency [1],Potency [2],"viability change, negative = cytotoxic [1]","activity change, negative = cytotoxicity [2]"
CC(C)=CCC[C@H](C)CC=O,inactive,inactive,–,–
CC(C)(C)NC(N)=O,inactive,inactive,–,–
C=C(C)C(=O)OCCO,inactive,inactive,–,–
NC(=O)c1ccccc1Cl,inactive,inactive,–,–
CC[N+](C)(CC)CCOC(=O)C(O)(c1ccccc1)C1CCCCC1 (stereo not drawn),inactive,inactive,–,–
COCCOCCOCCOC,inactive,inactive,–,–
C/C(CC(C)C)=N\O,inactive,inactive,–,–
NS(=O)(=O)c1cc2c(cc1Cl)NC(C1CC3C=CC1C3)NS2(=O)=O (stereo not drawn),inactive,inactive,–,–
CCOC(C)(C)C,inactive,inactive,–,–
O=C(c1ccccc1)C(O)c1ccccc1 (stereo not drawn),inactive,inactive,–,–
CC[N+](C)(C)c1cccc(O)c1,inactive,inactive,–,–
CCCNC(=O)NS(=O)(=O)c1ccc(Cl)cc1,inactive,inactive,–,–
Oc1ccc(C2CNCCc3c2cc(O)c(O)c3Cl)cc1 (stereo not drawn),inactive,inactive,–,–
NS(=O)(=O)c1cc2c(cc1Cl)NC(CSCc1ccccc1)=NS2(=O)=O,inactive,inactive,–,–
CC(C)(CC(=O)O)C(=O)O,inactive,inactive,–,–
CC(=O)OCC(=O)[C@@]12OC(C)(C)O[C@@H]1C[C@H]1[C@@H]3C[C@H](F)C4=CC(=O)C=C[C@]4(C)[C@@]3(F)[C@@H](O)C[C@@]12C,inactive,inactive,–,–
O=C(O)c1snc(Cl)c1Cl,inactive,inactive,–,–
O=S(=O)(Oc1ccc(Cl)cc1Cl)c1ccccc1,inactive,inactive,–,–
CC(C)[C@H](N)C(=O)OCCOCn1cnc2c(=O)[nH]c(N)nc21,inactive,inactive,–,–
CCc1cccc(C)c1N(C(=O)CS(=O)(=O)O)C(C)COC (stereo not drawn),inactive,inactive,–,–
CCCCC/C=C\CCC=O,inactive,inactive,–,–
CCCCCCNC(=O)n1cc(F)c(=O)[nH]c1=O,inactive,inactive,–,–
O=C(O)c1c(Cl)ccc(Cl)c1Cl,inactive,inactive,–,–

SMILES,Potency [1],Potency [2],"viability change, negative = cytotoxic [1]","activity change, negative = cytotoxicity [2]"
CCCCCCCCO,inactive,inactive,–,–
C=C(C)[C@H]1CC=C(C)CC1,inactive,inactive,–,–
O=C(O)C(=O)Cc1c[nH]c2ccccc12,inactive,inactive,–,–
Nc1ccccc1O,inactive,inactive,–,–
OCCOCCN1CCN(C(c2ccccc2)c2ccc(Cl)cc2)CC1 (stereo not drawn),inactive,inactive,–,–
COc1cc(NC(C)CCCN)c2ncccc2c1 (stereo not drawn),inactive,inactive,–,–
Nc1nc(-c2ccc([N+](=O)[O-])cc2)cs1,inactive,inactive,–,–
CCCCN(CCCC)CCCCCCN(CCCC)CCCC,inactive,inactive,–,–
C#C[C@]1(O)CC[C@H]2[C@@H]3CCc4cc(OC5CCCC5)ccc4[C@H]3CC[C@@]21C,inactive,inactive,–,–
NC(=O)N[C@@H](CCC(=O)O)C(=O)O,inactive,inactive,–,–
O=C(O)CCCc1c[nH]c2ccccc12,inactive,inactive,–,–
CCCC(=O)C(=O)O,inactive,inactive,–,–
C(=C(c1ccccc1)c1ccccc1)c1ccccc1,inactive,inactive,–,–
CC1C2CC(CC2C2CCCC(O)C2)C1(C)C (stereo not drawn),inactive,inactive,–,–
O=C(O)C[C@H](O)C[C@H](O)/C=C/c1c(C2CC2)nc2ccccc2c1-c1ccc(F)cc1,–,–,5.03% [at 18.9 µM],17.9% [at 18.9 µM]
CCC(C(=O)NC(N)=O)c1ccccc1 (stereo not drawn),inactive,inactive,–,–
CCOC(=O)c1cccc(N)c1,inactive,inactive,–,–
c1ccc(CNc2ncnc3nc[nH]c23)cc1,inactive,inactive,–,–
Cc1ccncc1,inactive,inactive,–,–
C=C(C)C(=O)OCCOCCOC(=O)C(=C)C,inactive,inactive,–,–
O=C(O)c1ccc(O)c(O)c1,inactive,inactive,–,–
NCCOCCO,inactive,inactive,–,–
Cn1cnc2ncnc(N)c21,inactive,inactive,–,–

SMILES,Potency [1],Potency [2],"viability change, negative = cytotoxic [1]","activity change, negative = cytotoxicity [2]"
O=c1oc2cc(O)ccc2c2oc3cc(O)ccc3c12,inactive,inactive,–,–
c1ccc(SSc2ccccc2)cc1,inactive,inactive,–,–
NC(=O)NC1NC(=O)NC1=O (stereo not drawn),inactive,inactive,–,–
CCCCN1C=CN(C)C1,–,–,7.21% [at 18.9 µM],2.49% [at 18.9 µM]
CO[C@@H]1[C@@H](O[C@@H]2O[C@H](C)[C@@H](O[C@H]3C[C@@](C)(O)[C@@H](O)[C@H](C)O3)[C@H](N(C)C)[C@H]2O)[C@@H](CC=O)C[C@@H](C)[C@@H](O[C@@H]2CC[C@H](N(C)C)[C@@H](C)O2)/C=C/C=C/C[C@@H](C)OC(=O)C[C@H]1OC(C)=O,inactive,inactive,–,–
C=C(C)CC(C)(C)C,inactive,inactive,–,–
O=C(O)c1cc(O)c2c(c1)C(=O)c1cccc(O)c1C2=O,inactive,inactive,–,–
Cc1cccc(C(=O)O)c1O,inactive,inactive,–,–
CCCCCCCCCCCCCCCCCCN(C)C,inactive,inactive,–,–
CCCCCC(=O)O[C@]1(C(C)=O)CC[C@H]2[C@@H]3CCC4=CC(=O)CC[C@]4(C)[C@H]3CC[C@@]21C,inactive,inactive,–,–
CCn1c2ccccc2c2cc(N)ccc21,inactive,inactive,–,–
C=C(C)C(=O)OCC(C)(C)COC(=O)C(=C)C,inactive,inactive,–,–
c1ccc(CC2=NCCN2)cc1,inactive,inactive,–,–
NC12CC3CC(CC(C3)C1)C2,inactive,inactive,–,–
CC(CN(C)C)CN1c2ccccc2CCc2ccccc21 (stereo not drawn),inactive,inactive,–,–
NC(=O)c1ccncc1,inactive,inactive,–,–
C=CCOC(=O)/C=C\C(=O)OCC=C,inactive,inactive,–,–
CCCCCCCCCOC(=O)c1ccc(O)cc1,47.9 µM (active),inactive,–,–
C=C(C)CCCC,inactive,inactive,–,–
OC[C@H]1O[C@@H](OCCc2ccc(O)cc2)[C@H](O)[C@@H](O)[C@@H]1O,inactive,inactive,–,–
NCCC(O)(P(=O)(O)O)P(=O)(O)O,inactive,inactive,–,–
Nc1ccc(NC(=O)c2ccc(N)cc2)cc1,inactive,inactive,–,–
Brc1cc2ccccc2c2ccccc12,inactive,inactive,–,–

SMILES,Potency [1],Potency [2],"viability change, negative = cytotoxic [1]","activity change, negative = cytotoxicity [2]"
CC(CCc1ccc(O)cc1)NCCc1ccc(O)c(O)c1 (stereo not drawn),inactive,inactive,–,–
C#CC(O)CCCCC (stereo not drawn),inactive,inactive,–,–
CNC(=O)CN(CCN(CCN(CC(=O)[O-])CC(=O)NC)CC(=O)[O-])CC(=O)[O-].O.[Gd+3],inactive,inactive,–,–
COC(=O)C1CC(=O)C(C(=O)OC)CC1=O (stereo not drawn),–,–,18.8% [at 8.39 µM],-4.18% [at 8.39 µM]
Nc1ccc(S(=O)(=O)O)cc1,inactive,inactive,–,–
CCC(C)C1N=C(C)C(C)S1 (stereo not drawn),inactive,inactive,–,–
N[C@@H](CCC(=O)Nc1ccc([N+](=O)[O-])cc1)C(=O)O,inactive,inactive,–,–
C=CCc1cc(S(=O)(=O)c2ccc(O)c(CC=C)c2)ccc1O,inactive,inactive,–,–
CC1CC(O)CC(C)(C)C1 (stereo not drawn),inactive,inactive,–,–
CCCCCCc1ccc(-c2ccc(C#N)cc2)cc1,inactive,inactive,–,–
CC(CN(CCN(CC(C)OCCO)CC(C)OCCO)CC(C)OCCO)OCCO (stereo not drawn),inactive,inactive,–,–
C1CCC2(CCCCO2)OC1,inactive,inactive,–,–
CCCCCCCCCCOC(=O)c1ccccc1C(=O)OCCCCCCCC,inactive,inactive,–,–
NCCOCCN,inactive,inactive,–,–
C[N+]1(C)CCC(OC(=O)C(O)(c2ccccc2)C2CCCC2)C1 (stereo not drawn),inactive,inactive,–,–
CC(C)n1nc(-c2cc3cc(O)ccc3[nH]2)c2c(N)ncnc21,inactive,inactive,–,–
CN(C)Cc1ccccc1O,inactive,inactive,–,–
CC(C)(C)NCCO,inactive,inactive,–,–
Nc1cccc(N)n1,inactive,inactive,–,–
COc1cc(C(=O)OC(COCCC(C)C)CN2CCOCC2)cc(OC)c1OC (stereo not drawn),inactive,inactive,–,–
C1CCC(SSC2CCCCC2)CC1,inactive,inactive,–,–
CCCCCC,inactive,inactive,–,–
